RecA intein inh: blocks M. tuberculosis RecA intein splicing | cell-free RecA intein splicing, fluorescence | inhibition, % (test concentration not listed) | AID 2221 | 290,000 compounds, 0.75% hits | P9WHJ3; in the data active = inhibition above about 30%
GDH-TPI counter: GDH-TPI coupled enzyme inhibition counter-screen; GDH-TPI coupled enzyme counterscreen, NADH absorbance; inhibition, % at 4.8 µM; 360,000 compounds, 1.2% hits
Mtb FBA inh: inhibitors of M. tuberculosis fructose-bisphosphate aldolase; P9WQA3; purified M. tuberculosis FBA, fluorescence read-out; inhibition, % at 1 µM; 360,000 compounds, 2.3% hits; AID 588726; in the data active = inhibition above about 27%
Target sequence (P9WQA3 whole entry, looked up): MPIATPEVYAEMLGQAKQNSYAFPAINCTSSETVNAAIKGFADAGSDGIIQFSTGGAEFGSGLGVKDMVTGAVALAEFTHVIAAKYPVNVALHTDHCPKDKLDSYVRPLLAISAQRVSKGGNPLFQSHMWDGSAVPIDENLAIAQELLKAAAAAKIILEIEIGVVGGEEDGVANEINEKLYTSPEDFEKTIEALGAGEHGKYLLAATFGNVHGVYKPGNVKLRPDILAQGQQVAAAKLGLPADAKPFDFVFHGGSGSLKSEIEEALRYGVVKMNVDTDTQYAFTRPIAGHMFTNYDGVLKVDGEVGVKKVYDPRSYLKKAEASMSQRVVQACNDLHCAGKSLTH
CCHF vOTU inh: CCHFV vOTU protease inhibition; Pep-AMC fluorescence; inhibition, % at 11.5 µM; 370,000 compounds, 0.55% hits
Hits are given with their value; n = inactive; x = not tested or not shown; + = active, no number. Shown are actives, neighbours in structure and some others; about 4.2% of the full set was active somewhere. Rule as the data show it, unless noted: active = inhibition above about 30%; inactive = the rest.

SMILES | RecA intein inh | GDH-TPI counter | Mtb FBA inh | CCHF vOTU inh
COc1ccc(CC(=O)OCC(=O)Nc2cc(Cl)ccc2C)cc1 | x | n | n | n
CCc1cc(=O)oc2c3c(cc(OCC(=O)NCc4ccccn4)c12)OC(C)(C)CC3 | n | n | 188.9 | n
O=C(O)CN1C(=O)/C(=C\c2ccc(OC(=O)c3ccco3)cc2)SC1=S | 30 | n | n | n
COC(=O)C1CN(C(=O)COc2ccc(C)c(C)c2)c2ccccc2O1 (centres undefined) | n | n | n | n
COc1ccccc1CN1CC(C(=O)N(C)CCc2ccccn2)CCC1=O (centres undefined) | x | n | n | n
O=C(/C=C/c1ccccc1)Nc1nnc(-c2ccco2)o1 | n | 45.1 | n | n
CCOC(=O)N1CCN(C(=O)CSC2=NS(=O)(=O)c3ccccc3N2)CC1 | n | n | n | n
COc1cccc(C2c3[nH]c4ccccc4c3C[C@H]3C(=O)N(c4ccccc4C(=O)NCCCN4CCOCC4)C(=O)N23)c1 (some centres undefined) | x | n | n | n
COc1ccc(CC(=O)O/N=C(\N)Cc2cccc3ccccc23)cc1OC | 31.6 | n | n | n
CC(=O)Oc1cc2oc(=O)cc(C)c2cc1OC(C)=O | n | n | 173 | n
NC(=O)c1cc(S(=O)(=O)N2CCCC2)ccc1OCCOc1ccccc1 | x | n | n | n
COc1cc(/C=N/NC(=O)c2ccc([N+](=O)[O-])cc2Cl)cc(Br)c1O | n | 42.1 | n | n
COC(=O)CSc1nc(N)c2c3c(sc2n1)C(c1ccccc1)SC(c1ccccc1)C3 (centres undefined) | 36 | n | n | x
COc1ccc(/C=C/C(=O)NCC(c2ccc(F)cc2)N2CCOCC2)cc1OC (centres undefined) | n | 34.8 | n | n
CCC(C)C(NC(=O)c1ccccc1)C(=O)Nc1ccc(S(=O)(=O)Nc2cc(C)nc(C)n2)cc1 (centres undefined) | x | n | n | n
Cc1ccc(C(=O)/C=C/NCc2ccc(F)cc2)cc1 | n | n | n | n
Cc1c(Cc2ccccc2)c(=O)n2c([nH]c3ccccc32)c1C#N | n | n | 133.4 | n
Cc1ccc(S(=O)(=O)N2C[C@@H]3CCCC[C@@H]3[C@@H](C)[C@H]2c2cn(Cc3ccccc3)c3ncccc23)cc1 | x | n | n | n
O=C1NC(=S)N/C1=C\c1cccc([N+](=O)[O-])c1 | n | 33.5 | n | n
COc1cccc2[nH]c3c(N4CCC(C(N)=O)CC4)ncnc3c12 | n | n | 182.7 | n
CCCCn1c(N)c(N(Cc2ccccc2OC)C(=O)c2sccc2C)c(=O)[nH]c1=O | n | n | n | n
c1ccc(C2[C@H]3CN(Cc4cccnc4)[C@H](c4ccccc4)C34CC2(c2cccnc2)C4)cc1 (some centres undefined) | 37 | n | n | n
COC(=O)C1Cc2ccccc2CN1C(=O)CCl (centres undefined) | n | n | n | n
COc1cc(/C=C/c2nc3ccccc3c(=O)n2-c2cccc(O)c2)ccc1O | n | 47 | n | n
COc1nc(-c2ccccc2)cc(-c2ccc(OC)c(OC)c2)n1 | n | 36 | n | n
SMILES | RecA intein inh | GDH-TPI counter | Mtb FBA inh | CCHF vOTU inh
CC(=O)Nc1ccc(S(=O)(=O)N(C)c2ccc(OCC(=O)OCC(=O)NCc3ccco3)cc2)cc1 | n | n | n | n
O=C1NC(c2ccc3c(c2)OCO3)Nc2ccccc21 (centres undefined) | n | n | n | n
COc1cc(Br)c(C2C(C#N)=C(N)Oc3n[nH]c(-c4cccnc4)c32)cc1OC (centres undefined) | 57 | n | n | n
O=C(N/N=C/C=C/c1ccco1)c1cnccn1 | n | n | n | n
CC(=O)c1sc(NC(=O)c2oc3ccc(F)cc3c2C)nc1C | x | n | n | n
Cc1cc(=O)oc2c3c(cc(OCC(=O)NCCCn4ccnc4)c12)OC(C)(C)CC3 | n | n | + | n
Cc1cc([N+](=O)[O-])nn1Cc1ccc(C(=O)N/N=C/c2ccc(N(C)C)cc2)cc1 | n | 40.5 | n | n
O=[N+]([O-])c1ccc2nc[nH]c2c1 | x | n | n | n
C=CC[C@@H](CC(=O)N[C@H](CO)Cc1ccccc1)C(=O)N[C@H](COC(=O)[C@H](CC=C)CC(=O)OC(C)(C)C)Cc1c[nH]c2ccccc12 | x | n | n | 37
O=C(NCc1ccco1)c1cccn2c(=O)c3sccc3nc12 | n | n | n | n
COC(=O)[C@]12C[C@H](CC(=O)NCc3cccc4ccccc34)C(=O)N(Cc3ccco3)C1=C[C@H](C(C)C)O[C@@H]2C1CC1 | x | x | x | n
Cc1nc2ccccc2c2c1C(=O)NC2=O | 60 | x | x | x
CC(=O)NC(CC(=O)OCC(=O)N1CCN(S(=O)(=O)c2ccc(Cl)cc2)CC1)c1ccccc1 (centres undefined) | n | n | n | n
COc1cc(/C=C/c2nc3ccccc3c(=O)n2-c2ccccc2O)ccc1O | n | n | n | n
COc1cc(/C=C/C(=O)NC(=O)c2ccccc2O)ccc1O | n | 40.1 | n | n
COc1ccc(Nc2cc(C)nc3ccc(OC)cc23)cc1 | n | 34.3 | n | n
Cc1cc(-c2nc3ccccc3s2)ccc1N | x | 37.1 | + | n
CCc1nc2sc(C(C)=O)c(N)c2c2c1CCCC2 | n | n | n | n
Cc1ccc(-n2ncc3c(SCC(N)=O)ncnc32)cc1C | n | n | n | n
Cc1cc(/C=N\NC(=O)c2cccs2)c(C)n1-c1ccc2ncccc2c1 | n | 37 | n | n
O=C(Nc1ccc(O)cc1)/C(=C/c1ccco1)NC(=O)c1ccccc1 | n | 39.9 | n | n
Cc1cccc(N2CCN(C(=O)C3COc4ccccc4O3)CC2)c1C (centres undefined) | n | n | n | n
CCN(CC)c1ccc(C=Nc2ccc(C)cc2)c(O)c1 | x | 45.3 | n | n
Clc1ccc2[nH]c3c(N4CCC5(CC4)OCCO5)ncnc3c2c1 | n | x | x | x
C[C@@H]1CN([C@@H](C)CO)C(=O)c2cc(C#CCN(C)C)cnc2O[C@H]1CN(C)Cc1ccc2c(c1)OCO2 | x | n | n | n
SMILES | RecA intein inh | GDH-TPI counter | Mtb FBA inh | CCHF vOTU inh
Cc1ccc(C(O)(C(=O)NN(C(=O)c2ccccc2)c2ccccc2)c2ccc(C)cc2)cc1 | n | n | n | n
CCn1nnc2cc(C(=O)N3CCC(C(=O)OC)CC3)ccc21 | x | n | n | n
O=C(N/N=C/C=C\c1cccc([N+](=O)[O-])c1)c1ccccn1 | n | 34 | n | n
CCOc1ccc2c(C)c(Cl)c(=O)oc2c1 | n | n | + | n
O=C1C2C3C=CC(CC3)C2C(=O)N1/N=C/c1ccc(O)cc1 (centres undefined) | n | 32 | n | n
COc1ccc(C=NNC(=S)Nc2ccc(F)cc2)cc1OC | x | 69 | n | n
C/C(=N\Nc1ccc(S(N)(=O)=O)cc1[N+](=O)[O-])c1ccco1 | n | 41.2 | n | n
O=C1c2ccccc2NC2CCCCC12 (centres undefined) | n | n | n | n
CC1=CN2C(=N)/C(=C/c3ccco3)C(=O)N=C2S1 | n | 33 | n | n
CC1=C(C(N)=O)S(=O)(=O)c2ccccc21 | n | n | n | n
O=C(COc1coc(CN2CCN(c3ccccc3)CC2)cc1=O)NC1CCCCC1 | n | n | n | n
CCC(CC)C(=O)Nc1ccc(-c2cn3cccnc3n2)cc1 | n | n | + | n
COc1ccccc1C(=O)NC1CCCCN(Cc2ccc(C)cc2)C1=O (centres undefined) | x | x | x | n

Source: PubChem
